{
  "source": "PubChem BioAssay AID1906",
  "about": "(The Scripps Research Institute Molecular Screening Center, 2009)",
  "note": "The campaign covered roughly 300,000 compounds. About 1,500 (0.5%) were called active. This is one part of a sample in which actives are shown more often than they occur. A number with no mark means an inactive call.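 The calls were made as follows: active = inhibition above the mean of all tested compounds plus 3 SD, set per screening campaign (cut at about 17% in these data); inactive = the rest.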",
  "data": [
    {"test_system": "cathepsin L1 (Fasciola hepatica)", "assay": "CTSL1 protease inhibition, fluke enzyme – biochemical, QFRET, fluorogenic peptide substrate, counter-screen for PFM18AAP inhibitor project, primary screen (AID 1906);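 also: 0% = plate median of test compound wells and 100% = 1 µM Z-Phe-Ala-diazomethylketone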", "conditions": "recombinant F. hepatica cathepsin L1, Z-Leu-Arg-MCA fluorescence; at 5.96 µM; stronger effect = higher value", "values": [
      {"smiles": "O=C(COc1ccccc1)Nc1cc2c3c(c1)CC(=O)N3CCC2", "inhibition": "-2.44%"},
      {"smiles": "O=C(COc1ccc(S(=O)(=O)N2CCCCC2)cc1)NCc1ccccn1", "inhibition": "-1.94%"},
      {"smiles": "COCCCN(C(=O)Cn1ncc2c(=O)oc3ccc(C)cc3c21)C(C)c1ccncc1", "note": "(centres undefined)", "inhibition": "3.63%"},
      {"smiles": "CC(=O)N(C1=C(Cl)C(=O)c2ccccc2C1=O)c1ccc(C(=O)O)cc1", "inhibition": "41.1% (active)"},
      {"smiles": "Cc1ccccc1OCc1nnc(SCC(=O)N2c3ccccc3Sc3ccc(Cl)cc32)o1", "inhibition": "1.54%"},
      {"smiles": "CC(Sc1nc2cc(Cl)ccc2s1)C(=O)Nc1ccc2c(c1)OCO2", "note": "(centres undefined)", "inhibition": "-3.27%"},
      {"smiles": "CC1CCN(S(=O)(=O)c2ccc3ncn(CC(=O)N(C)C4CCCCC4)c(=O)c3c2)CC1", "inhibition": "1.81%"},
      {"smiles": "Cc1ccc(Cl)c(NC(=O)CN2CCN(C=O)CC2)c1", "inhibition": "-5.16%"},
      {"smiles": "O=C(Nc1cccc2c1CCCC2)c1ccc(F)cc1", "inhibition": "-0.12%"},
      {"smiles": "COCc1cc(C)nc(SCC(=O)Nc2cccc(C)c2)c1C#N", "inhibition": "-0.64%"},
      {"smiles": "CCOC(=O)C1=C(O)/C(=C/c2cc(C)n(-c3ccccc3)c2C)N=C1C", "inhibition": "-0.93%"},
      {"smiles": "COc1ccc(NC(=O)CN(C)C(=O)CNC(=O)C2CCCCC2)cc1", "inhibition": "-1.07%"},
      {"smiles": "COc1ccc(C(C(=O)NC2CCCCC2)N(C(=O)CCl)c2ccccc2Cl)cc1", "note": "(centres undefined)", "inhibition": "25.3% (active)"},
      {"smiles": "CN(c1ccccc1)S(=O)(=O)c1ccc2[nH]c(=O)[nH]c2c1", "inhibition": "-6.38%"},
      {"smiles": "Cc1cccc(NC(=O)c2cc(S(=O)(=O)N3CCC4(CC3)OCCO4)ccc2F)c1", "inhibition": "-2.65%"},
      {"smiles": "CCN(CC)CCNS(=O)(=O)c1ccc(/C=C/C(=O)O)cc1", "inhibition": "8.82%"},
      {"smiles": "CC(Oc1ccc(F)cc1)C(=O)Nc1ccccc1C(=O)NC1CC1", "note": "(centres undefined)", "inhibition": "-1.06%"},
      {"smiles": "Cc1ccc(OCCNC(=O)CCNS(=O)(=O)c2ccc(Br)cc2)cc1", "inhibition": "0.55%"},
      {"smiles": "O=C(c1ccc(-c2ccccc2)cc1)C1CCCN(C(=O)c2cncs2)C1", "note": "(centres undefined)", "inhibition": "0.67%"},
      {"smiles": "NC(=O)c1ccsc1NC(=O)COC(=O)Cc1n[nH]c(=O)c2ccccc12", "inhibition": "2.85%"},
      {"smiles": "COC(=O)c1ccc(NC(=O)CSc2nnc(Cc3cccn3C)n2-c2ccc(F)cc2)cc1", "inhibition": "6.5%"},
      {"smiles": "COC(=O)c1ccccc1Oc1c(F)c(F)nc(N2CCOCC2)c1F", "inhibition": "0.49%"},
      {"smiles": "COc1ccc(C(=O)NC(=S)N2CCNC(=O)C2CC(=O)OC(C)C)cc1", "note": "(centres undefined)", "inhibition": "-3.41%"},
      {"smiles": "O=c1[nH]c(N2CCOCC2)nc2ccccc12", "inhibition": "0.18%"},
      {"smiles": "CCN(C(=O)CN1CCN(Cc2ccccc2)CC1)c1c(N)n(Cc2ccccc2)c(=O)[nH]c1=O", "inhibition": "-1.57%"},
      {"smiles": "O=C(O)c1ccc2c(c1)C(=O)N(NC(=O)c1ccc(O)cc1)C2=O", "inhibition": "-4.02%"},
      {"smiles": "Cc1ccc(NC(=S)N(CCCN2CCC(C)CC2)Cc2ccco2)cc1", "inhibition": "-0.39%"},
      {"smiles": "COc1ccccc1C(=O)COC(=O)CSCC(=O)Nc1cc(C)on1", "inhibition": "-19.3%"},
      {"smiles": "C/C=C(\\C)C(=O)NCCN1C2=NC[C@H](Cc3ccc(O)cc3)N2C[C@@H]1Cc1ccc(OC)cc1", "inhibition": "-2.36%"},
      {"smiles": "CN(C)C(CNC(=O)CCCOc1ccccc1)c1ccco1", "note": "(centres undefined)", "inhibition": "-6.17%"},
      {"smiles": "CCC(=O)Nc1nc(OC)cc(OC)n1", "inhibition": "3.53%"},
      {"smiles": "Cc1cc(NC(=O)CCC(=O)N(c2ccccc2)C(C(=O)NC2CCCC2)c2ccncc2)no1", "note": "(centres undefined)", "inhibition": "-1.79%"},
      {"smiles": "CC(=O)c1cc(C#N)c(SCC(=O)C(C)(C)C)nc1C", "inhibition": "5.58%"},
      {"smiles": "CCOC(=O)c1c(NC(=O)CCl)sc(C(=O)N(CC)CC)c1C", "inhibition": "41.2% (active)"},
      {"smiles": "Cc1c(C=O)c2ccccc2n1CCOc1ccccc1", "inhibition": "1.89%"},
      {"smiles": "Cc1cc(C(F)F)nn1CC(=O)NC1CCCCCC1", "inhibition": "-2.79%"},
      {"smiles": "O=C(Nc1cccc2cccnc12)c1cccc(Cl)c1", "inhibition": "5.74%"},
      {"smiles": "COc1ccc(-n2nc(C(=O)NCC(=O)N3CCN(c4ccccc4OC)CC3)c3ccccc3c2=O)c(OC)c1", "inhibition": "0.09%"},
      {"smiles": "Cc1cnc(C(=O)Oc2cccc(Cl)c2Cl)cn1", "inhibition": "-0.8%"},
      {"smiles": "COc1ccccc1Oc1ccc(N/C=C2/CCCC2=O)cc1", "inhibition": "6.01%"},
      {"smiles": "COC(=O)C1=C(NC(=O)C(C)(C)C)CCS1", "inhibition": "-1.55%"},
      {"smiles": "Cc1cc(C)c(NC(=O)CN2CCOCCOCCOCCOCC2)c(C)c1", "inhibition": "2.85%"},
      {"smiles": "O=C(Nc1ccc(-c2nnc(-c3ccccc3)o2)cc1)C1CCCO1", "note": "(centres undefined)", "inhibition": "0.12%"},
      {"smiles": "COc1ccc(Cl)cc1NC(=O)CCN1CCOCC1", "inhibition": "-1.4%"},
      {"smiles": "CC(C)Cc1nnc(NC(=O)CCC(=O)Nc2ccc3cn[nH]c3c2)s1", "inhibition": "-6.53%"},
      {"smiles": "Cc1cccc2sc(N(CCCN(C)C)C(=O)CCS(=O)(=O)c3ccccc3)nc12", "inhibition": "28.5% (active)"},
      {"smiles": "C[C@@H](O)c1nc2ccccc2n1N", "inhibition": "-3.93%"},
      {"smiles": "O=C(NCc1ccccc1Cl)C1CCCN1S(=O)(=O)c1ccc(F)cc1", "note": "(centres undefined)", "inhibition": "-1.27%"},
      {"smiles": "CCOC(=O)C1=C(c2ccc(OC)cc2)C(=O)c2ccccc2C1=O", "inhibition": "28.8% (active)"},
      {"smiles": "COc1cccc2sc(N(CCCN(C)C)C(=O)C(c3ccccc3)c3ccccc3)nc12", "inhibition": "1.13%"},
      {"smiles": "CC(=O)Nc1ccc(CN2CCN(Cc3ccc(F)c(F)c3)C(CCO)C2)cc1", "note": "(centres undefined)", "inhibition": "-1.18%"},
      {"smiles": "COc1ccccc1CCNC(=O)C(=O)NCCC1CCCCN1S(=O)(=O)c1cccs1", "note": "(centres undefined)", "inhibition": "17.3% (active)"},
      {"smiles": "Cc1ncn(C23CC4CC(CC(O)(C4)C2)C3)n1", "inhibition": "23.6% (active)"},
      {"smiles": "CC(C)CN(CC(C)C)CC(O)CN(c1ccccc1)S(=O)(=O)c1ccccc1[N+](=O)[O-]", "note": "(centres undefined)", "inhibition": "4.97%"},
      {"smiles": "CCOC(=O)C(C)n1nc(-c2ccccc2)c2ccccc2c1=O", "note": "(centres undefined)", "inhibition": "3.78%"},
      {"smiles": "COc1cc(OC)nc(NC(=O)CCl)n1", "inhibition": "19.4% (active)"},
      {"smiles": "Cc1cc(=O)[nH]c2nnnn12", "inhibition": "0.51%"},
      {"smiles": "COc1ccc(CC(NC(C)=O)C(=O)N2CCN(C(=O)Nc3cccc(Cl)c3)CC2)cc1OC", "note": "(centres undefined)", "inhibition": "-4.54%"},
      {"smiles": "COCCN(C(=O)C(C)C)c1nnc(-c2ccc(C(C)(C)C)cc2)s1", "inhibition": "3.51%"},
      {"smiles": "O=C(Cc1c(O)c2ccccc2[nH]c1=O)NCc1ccccc1", "inhibition": "0.35%"},
      {"smiles": "CCC(NC(=O)c1ccccc1NC(=O)c1ccccc1)C(=O)NNC(=O)CSc1nc2ccccc2o1", "note": "(centres undefined)", "inhibition": "31.7% (active)"},
      {"smiles": "C=CCn1c(SCc2csc(C)n2)nc2scc(-c3ccc(C)o3)c2c1=O", "inhibition": "1.45%"},
      {"smiles": "CCn1cnc2scc(-c3ccc(C)c(C)c3)c2c1=O", "inhibition": "0.4%"},
      {"smiles": "COC(C[C@@H]1O[C@@H]1C(=O)[C@H](C)OCc1ccccc1)OC", "inhibition": "28.4% (active)"},
      {"smiles": "CC(C(=O)NCCc1ccc(S(N)(=O)=O)cc1)N1C(=O)CC(C)(C)Sc2ccccc21", "note": "(centres undefined)", "inhibition": "3.12%"},
      {"smiles": "COc1ccc(Cl)cc1C(=O)NCc1cn(C)nc1C", "inhibition": "-1.11%"},
      {"smiles": "CCCc1nnc(SCC(=O)Nc2ccc(C(=O)OCC)cc2)o1", "inhibition": "22.8% (active)"},
      {"smiles": "O=C(CN1CCN(S(=O)(=O)c2ccc(Cl)s2)CC1)NCc1ccc(Cl)cc1", "inhibition": "-3.91%"},
      {"smiles": "COc1ccc(CCNC(=O)C(=O)NCC2CCCN2S(=O)(=O)c2cccs2)cc1OC", "note": "(centres undefined)", "inhibition": "-2.2%"},
      {"smiles": "O=C(Cn1nc([N+](=O)[O-])nc1Br)NC1CCCCC1", "inhibition": "56.3% (active)"},
      {"smiles": "CN(C)c1nc(NN)nc(Nc2ccc(F)cc2)n1", "inhibition": "11%"},
      {"smiles": "Cc1ccc(NC(=S)Nc2ncccc2C)c(C)c1", "inhibition": "-0.91%"},
      {"smiles": "CCC1Oc2ccccc2N(CC(=O)NCCCN2CCN(CC)CC2)C1=O", "note": "(centres undefined)", "inhibition": "1.49%"},
      {"smiles": "Oc1oc(-c2ccccc2Br)nc1/C=N/c1ccccn1", "inhibition": "53.9% (active)"},
      {"smiles": "Cc1ccc(Nc2c(F)c(F)c(F)c(F)c2C(=O)O)c(C)c1", "inhibition": "-4.87%"},
      {"smiles": "C/C(=N\\NC(N)=S)c1ccncc1", "inhibition": "3.21%"},
      {"smiles": "Cc1cc(C)nc(N(C#N)CC(=O)Nc2ccccc2)n1", "inhibition": "1.63%"},
      {"smiles": "Cc1cc(C)c(C#N)c(SCc2ccccc2C(=O)O)n1", "inhibition": "-2.52%"},
      {"smiles": "CCSc1nsc(NC(=O)Nc2cccc(C(C)=O)c2)n1", "inhibition": "18.9% (active)"},
      {"smiles": "CCc1ccccc1NC(=O)CSc1nnc([C@@H](NC(=O)OC(C)(C)C)C(C)C)o1", "inhibition": "25.9% (active)"},
      {"smiles": "O=C1OC(NC(=O)c2ccccc2)C(N2CCOCC2)=C1Cl", "note": "(centres undefined)", "inhibition": "5.28%"},
      {"smiles": "Cc1ccccc1-c1ccc(Nc2ccc(C(=O)N3CCOCC3)cc2)nn1", "inhibition": "0.35%"},
      {"smiles": "O=C(CCl)NNc1cccc(Cl)n1", "inhibition": "87.5% (active)"},
      {"smiles": "O=C(Nc1cc2c3c(c1)CC(=O)N3CCC2)c1ccccc1F", "inhibition": "-1.43%"},
      {"smiles": "O=C(O)c1cccnc1NC1CCCC1", "inhibition": "1.66%"},
      {"smiles": "CC(=O)c1cccc(NC(=O)C2CCCN(S(=O)(=O)c3cccc4nonc34)C2)c1", "note": "(centres undefined)", "inhibition": "4.35%"},
      {"smiles": "O=C(c1ccccc1)N1CCC(CC2CC(c3ccc(Cl)cc3)=NO2)(C(=O)NCC2CCCCC2)CC1", "note": "(centres undefined)", "inhibition": "-0.13%"},
      {"smiles": "CCOc1ccc2nc(/N=C/c3nc(-c4ccccc4)oc3O)sc2c1", "inhibition": "5.43%"},
      {"smiles": "CCc1c(C)nc(SCC(=O)NC2CCCC2)[nH]c1=O", "inhibition": "0.66%"},
      {"smiles": "N#Cc1nc(N)nc(N(c2ccccc2)c2ccccc2)n1", "inhibition": "56.4% (active)"},
      {"smiles": "CC[N+](C)(CC)CCC[n+]1c(-c2ccccc2)c2cc(N)ccc2c2ccc(N)cc21", "inhibition": "108% (active)"},
      {"smiles": "NC(=O)COc1ccccc1C(=O)NC12CC3CC(CC(C3)C1)C2", "inhibition": "-1.07%"},
      {"smiles": "Cc1ccc(C2Nc3ccccc3C(=O)N2CCN2CCNC2=O)cc1", "note": "(centres undefined)", "inhibition": "28.6% (active)"},
      {"smiles": "Cc1ccc(SCC(=O)Nc2nncs2)cc1", "inhibition": "-3.07%"}
    ]}
  ]
}
